Source: PubChem BioAssay AID1159580 (chemical genetic matrix, 2015)
The whole screen tested about 5,500 compounds, of which about 2,000 (36%) were called active. Inconclusive results (about 18%) are left out. Rule as the data show it: active = normalized growth mostly below about 0.91 (no sharp cut-off); inconclusive = no clear call, values can overlap the other calls; inactive = mostly above about 0.92. The list shows a part of the results.

Test: chemical genetic growth profiling, strain panel (AID 1159580);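 also: tested at 20 µM; growth read once vehicle control cultures reached saturation at 30 °C; 1 = growth at the plate median or of vehicle wells; lower values mean less growth of the strain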
Conditions: growth OD

Measured: normalized growth

COc1ccc2c3c1O[C@H]1C[C@@H](O)C=C[C@@]31CCN(C)C2
inactive: S. cerevisiae deletion strains, locus YJR075W, strain HOC1, hits give low values 0.947 | S. cerevisiae deletion strains, locus YKL009W, strain mrt4, hits give low values 1.02 | S. cerevisiae deletion strains, locus YKL068W, hits give low values 1.02 | S. cerevisiae deletion strains, locus YKL085W, strain MDH1 (second series), hits give low values 1 | S. cerevisiae deletion strains, locus YKL085W, strain MDH1, hits give low values 1 | S. cerevisiae deletion strains, locus YKL160W, strain elf1, hits give low values 0.996 | S. cerevisiae deletion strains, locus YKL190W, strain CNB1, hits give low values 1.01 | S. cerevisiae deletion strains, locus YKR001C, strain vps1, hits give low values 1.03 | S. cerevisiae deletion strains, locus YKR026C, strain gcn3, hits give low values 0.974 | S. cerevisiae deletion strains, locus YKR091W, strain srl3, hits give low values 0.99 | S. cerevisiae deletion strains, locus YLL001W, strain dnm1, hits give low values 0.996 | S. cerevisiae deletion strains, locus YLL026W, hits give low values 0.995 | S. cerevisiae deletion strains, locus YLL041C, strain sdh2, hits give low values 0.999 | S. cerevisiae deletion strains, locus YLR027C, strain aat2, hits give low values 0.989 | S. cerevisiae deletion strains, locus YLR039C, strain RIC1, hits give low values 1.06 | S. cerevisiae deletion strains, locus YLR058C, strain SHM2, hits give low values 1.01 | S. cerevisiae deletion strains, locus YLR102C, strain apc9, hits give low values 1.02 | S. cerevisiae deletion strains, locus YLR113W, strain HOG1, hits give low values 1.01 | S. cerevisiae deletion strains, locus YLR221C, strain rsa3, hits give low values 1.02 | S. cerevisiae deletion strains, locus YLR258W, strain gsy2, hits give low values 1 | S. cerevisiae deletion strains, locus YLR262C, strain YPT6 (second series), hits give low values 0.984 | S. cerevisiae deletion strains, locus YLR262C, strain YPT6, hits give low values 1.02 | S. cerevisiae deletion strains, locus YLR268W, strain sec22, hits give low values 0.993 | S. cerevisiae deletion strains, locus YLR320W, strain mms22, hits give low values 1.01 | S. cerevisiae deletion strains, locus YLR330W, strain CHS5, hits give low values 1.01 | S. cerevisiae deletion strains, locus YLR342W, strain FKS1 (second series), hits give low values 1.08 | S. cerevisiae deletion strains, locus YLR342W, strain FKS1, hits give low values 1.01 | S. cerevisiae deletion strains, locus YLR357W, strain rsc2, hits give low values 0.962 | S. cerevisiae deletion strains, locus YLR370C, strain arc18, hits give low values 1 | S. cerevisiae deletion strains, locus YLR371W, strain rom2, hits give low values 1.02 | S. cerevisiae deletion strains, locus YLR384C, strain iki3, hits give low values 1.01 | S. cerevisiae deletion strains, locus YLR418C, strain cdc73, hits give low values 0.991 | S. cerevisiae deletion strains, locus YML016C, strain PPZ1, hits give low values 1 | S. cerevisiae deletion strains, locus YML032C, strain rad52, hits give low values 1.04 | S. cerevisiae deletion strains, locus YML120C, strain ndi1, hits give low values 0.979 | S. cerevisiae deletion strains, locus YML124C, strain tub3, hits give low values 1.01 | S. cerevisiae deletion strains, locus YMR058W, strain fet3, hits give low values 0.989 | S. cerevisiae deletion strains, locus YMR078C, strain ctf18, hits give low values 1.03 | S. cerevisiae deletion strains, locus YMR125W, strain sto1, hits give low values 0.965 | S. cerevisiae deletion strains, locus YMR129W, hits give low values 1.01 | S. cerevisiae deletion strains, locus YMR205C, strain PFK2, hits give low values 0.992 | S. cerevisiae deletion strains, locus YMR223W, strain ubp8, hits give low values 1.04 | S. cerevisiae deletion strains, locus YMR231W, strain pep5, hits give low values 1 | S. cerevisiae deletion strains, locus YMR263W, strain SAP30, hits give low values 0.991 | S. cerevisiae deletion strains, locus YMR307W, strain GAS1, hits give low values 1.06 | S. cerevisiae deletion strains, locus YNL067W, strain RPL9B, hits give low values 0.989 | S. cerevisiae deletion strains, locus YNL071W, strain lat1, hits give low values 1.01 | S. cerevisiae deletion strains, locus YNL128W, strain TEP1, hits give low values 0.974 | S. cerevisiae deletion strains, locus YNL153C, strain GIM3, hits give low values 0.982 | S. cerevisiae deletion strains, locus YNL183C, strain NPR1, hits give low values 0.948 | S. cerevisiae deletion strains, locus YNL209W, strain ssb2, hits give low values 1 | S. cerevisiae deletion strains, locus YNL233W, strain BNI4, hits give low values 0.995 | S. cerevisiae deletion strains, locus YNL248C, strain rpa49, hits give low values 0.996 | S. cerevisiae deletion strains, locus YNL250W, strain rad50, hits give low values 1.01 | S. cerevisiae deletion strains, locus YNL271C, strain bni1, hits give low values 1.02 | S. cerevisiae deletion strains, locus YNL298W, strain CLA4, hits give low values 1.03 | S. cerevisiae deletion strains, locus YNL307C, strain MCK1, hits give low values 1.05 | S. cerevisiae deletion strains, locus YNL322C, strain KRE1 (second series), hits give low values 1 | S. cerevisiae deletion strains, locus YNL322C, strain KRE1, hits give low values 1.01 | S. cerevisiae deletion strains, locus YNR049C, strain mso1, hits give low values 1.01 | S. cerevisiae deletion strains, locus YNR052C, strain pop2, hits give low values 1.02 | S. cerevisiae deletion strains, locus YOL006C, strain TOP1, hits give low values 1.03 | S. cerevisiae deletion strains, locus YOL012C, strain htz1 0.856 | S. cerevisiae deletion strains, locus YOL147C, strain pex11, hits give low values 1.01 | S. cerevisiae deletion strains, locus YOR001W, strain rrp6, hits give low values 0.996 | S. cerevisiae deletion strains, locus YOR061W, strain CKA2, hits give low values 1.01 | S. cerevisiae deletion strains, locus YOR069W, strain VPS5, hits give low values 1.01 | S. cerevisiae deletion strains, locus YOR070C, strain gyp1, hits give low values 1.01 | S. cerevisiae deletion strains, locus YOR080W, strain dia2, hits give low values 0.994 | S. cerevisiae deletion strains, locus YOR083W, strain WHI5, hits give low values 0.988 | S. cerevisiae deletion strains, locus YOR106W, strain vam3, hits give low values 1 | S. cerevisiae deletion strains, locus YOR136W, strain idh2, hits give low values 1.02 | S. cerevisiae deletion strains, locus YOR144C, strain elg1, hits give low values 1.01 | S. cerevisiae deletion strains, locus YOR184W, strain ser1, hits give low values 1.06 | S. cerevisiae deletion strains, locus YOR231W, strain MKK1, hits give low values 0.987 | S. cerevisiae deletion strains, locus YOR265W, strain rbl2, hits give low values 1 | S. cerevisiae deletion strains, locus YOR270C, strain vph1, hits give low values 0.965 | S. cerevisiae deletion strains, locus YOR290C, strain snf2, hits give low values 1.01 | S. cerevisiae deletion strains, locus YOR316C, strain cot1, hits give low values 1.02 | S. cerevisiae deletion strains, locus YPL051W, strain arl3, hits give low values 0.988 | S. cerevisiae deletion strains, locus YPL055C, strain LGE1, hits give low values 0.935 | S. cerevisiae deletion strains, locus YPL078C, strain atp4, hits give low values 1 | S. cerevisiae deletion strains, locus YPL106C, strain sse1, hits give low values 1.01 | S. cerevisiae deletion strains, locus YPL240C, strain hsp82, hits give low values 1.03 | S. cerevisiae deletion strains, locus YPL241C, strain CIN2, hits give low values 1.01 | S. cerevisiae deletion strains, locus YPL256C, strain CLN2, hits give low values 1.01 | S. cerevisiae deletion strains, locus YPR119W, strain clb2, hits give low values 1 | S. cerevisiae deletion strains, locus YPR141C, strain kar3, hits give low values 1.01 | S. cerevisiae deletion strains, locus YPR163C, strain tif3, hits give low values 1.01 | S. cerevisiae deletion strains, locus YPR167C, strain met16, hits give low values 1.01 | S. cerevisiae deletion strains, strain wtn01, hits give low values 1 | S. cerevisiae strains, strain wild type, hits give low values 1.02
